# Results: publication PMC7862700, “An all-to-all approach to the identification of sequence-specific readers for epigenetic DNA modifications on cytosine”
# How the values were obtained:
# Experiment in all cases: DAPPL (digital affinity profiling via proximity ligation, sequencing); 10 mM Tris-HCl pH 7.5, 50 mM NaCl, 1 mM DTT, 4% glycerol, room temperature, 30 min; GST-TFs on glutathione beads, 16-mer random dsDNA library, 0.1% formaldehyde crosslink after washing; high values mean tight binding
# Conditions in all cases: protein: recombinant; tags: N-terminal GST; dsDNA, one strand shown
# ELF4 = ELF4 (Homo sapiens, UniProt Q99607 1-663)
# How it was run: (§1)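 Sequencing on an Illumina NextSeq500 followed washing, crosslinking with 0.1% formaldehyde, proximity ligation (BsaI/T4 ligase, 1 h, 37 °C) and PCR amplification of pools that had been incubated for 30 min at room temperature with 200 nmole of a random double-stranded 16-mer DNA library in Tris/NaCl/DTT/glycerol buffer. Each pool held DNA-barcoded human transcription factors, expressed in yeast as GST fusions and captured on glutathione beads, plus a tag-only sample. Binding signal is a hexamer's read frequency for a factor divided by its frequency in the tag-only sample.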
# ELK4 = target: T1, ELK4 (Homo sapiens, UniProt P28324-2 1-405)
# T1 sequence: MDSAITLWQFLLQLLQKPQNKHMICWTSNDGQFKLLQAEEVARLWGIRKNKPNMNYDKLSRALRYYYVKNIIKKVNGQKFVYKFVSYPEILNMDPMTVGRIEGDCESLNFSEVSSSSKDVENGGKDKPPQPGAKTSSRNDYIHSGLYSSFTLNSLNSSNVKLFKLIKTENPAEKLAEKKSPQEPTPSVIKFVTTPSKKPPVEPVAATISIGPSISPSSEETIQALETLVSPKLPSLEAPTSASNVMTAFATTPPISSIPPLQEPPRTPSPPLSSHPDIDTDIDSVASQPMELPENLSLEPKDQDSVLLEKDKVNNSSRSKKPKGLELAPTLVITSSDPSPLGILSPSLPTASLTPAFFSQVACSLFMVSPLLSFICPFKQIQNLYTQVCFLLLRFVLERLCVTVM
# How it was run: as §1
# ETV1 = ETV1 (Homo sapiens, UniProt P50549 1-477)
# How it was run: as §1
# ELK1 = target: T2, ELK1 (Homo sapiens, UniProt P19419 1-428)
# T2 sequence: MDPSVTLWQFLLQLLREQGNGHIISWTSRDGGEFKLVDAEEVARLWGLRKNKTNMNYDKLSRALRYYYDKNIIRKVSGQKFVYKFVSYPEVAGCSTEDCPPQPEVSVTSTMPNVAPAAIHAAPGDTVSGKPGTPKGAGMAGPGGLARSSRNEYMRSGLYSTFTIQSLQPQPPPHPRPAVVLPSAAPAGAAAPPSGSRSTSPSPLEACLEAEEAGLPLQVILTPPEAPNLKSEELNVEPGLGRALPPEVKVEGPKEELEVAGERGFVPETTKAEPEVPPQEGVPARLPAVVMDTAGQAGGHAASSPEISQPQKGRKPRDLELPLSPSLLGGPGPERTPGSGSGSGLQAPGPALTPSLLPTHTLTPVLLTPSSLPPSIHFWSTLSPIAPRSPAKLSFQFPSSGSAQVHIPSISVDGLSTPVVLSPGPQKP
# How it was run: as §1
# GABPA = target: T3, GABPA (Homo sapiens, UniProt Q06546 1-454)
# T3 sequence: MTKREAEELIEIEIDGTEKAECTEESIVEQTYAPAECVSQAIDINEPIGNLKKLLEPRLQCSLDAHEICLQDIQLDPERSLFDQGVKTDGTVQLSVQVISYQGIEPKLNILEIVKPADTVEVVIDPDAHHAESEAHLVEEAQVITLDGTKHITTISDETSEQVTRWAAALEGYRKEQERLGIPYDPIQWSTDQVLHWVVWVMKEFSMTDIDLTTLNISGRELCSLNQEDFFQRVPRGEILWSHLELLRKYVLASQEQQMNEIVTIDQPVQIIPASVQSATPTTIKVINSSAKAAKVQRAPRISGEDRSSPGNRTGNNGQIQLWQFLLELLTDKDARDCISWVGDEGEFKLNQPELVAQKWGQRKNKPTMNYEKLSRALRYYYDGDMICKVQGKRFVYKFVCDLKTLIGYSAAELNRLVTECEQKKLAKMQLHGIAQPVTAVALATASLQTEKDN
# How it was run: as §1
# ERG = target: T4, ERG (Homo sapiens, UniProt P11308 1-479)
# T4 sequence: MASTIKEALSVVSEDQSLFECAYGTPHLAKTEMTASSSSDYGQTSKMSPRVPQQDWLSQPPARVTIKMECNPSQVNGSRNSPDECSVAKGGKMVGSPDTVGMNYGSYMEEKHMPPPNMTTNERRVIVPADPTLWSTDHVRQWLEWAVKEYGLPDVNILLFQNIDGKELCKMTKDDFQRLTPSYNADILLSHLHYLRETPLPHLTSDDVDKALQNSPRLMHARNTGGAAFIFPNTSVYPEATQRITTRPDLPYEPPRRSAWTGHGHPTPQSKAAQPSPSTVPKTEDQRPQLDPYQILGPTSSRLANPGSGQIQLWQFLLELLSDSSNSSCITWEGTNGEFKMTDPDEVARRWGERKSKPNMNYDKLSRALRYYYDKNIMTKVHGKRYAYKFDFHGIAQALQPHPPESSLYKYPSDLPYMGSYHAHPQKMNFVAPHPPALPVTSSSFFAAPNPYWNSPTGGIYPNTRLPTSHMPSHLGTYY
# How it was run: as §1
# EHF = target: T5, EHF (Homo sapiens, UniProt Q9NZC4 1-300)
# T5 sequence: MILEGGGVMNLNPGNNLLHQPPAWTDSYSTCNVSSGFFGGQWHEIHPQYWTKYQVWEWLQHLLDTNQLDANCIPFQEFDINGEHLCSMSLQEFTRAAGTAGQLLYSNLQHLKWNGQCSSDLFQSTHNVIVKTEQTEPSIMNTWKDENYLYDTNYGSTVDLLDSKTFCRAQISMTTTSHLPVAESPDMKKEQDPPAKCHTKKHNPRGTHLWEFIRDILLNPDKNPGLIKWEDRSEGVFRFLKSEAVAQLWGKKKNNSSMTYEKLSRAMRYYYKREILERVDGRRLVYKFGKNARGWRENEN
# How it was run: as §1
# SPIB = SPIB (Homo sapiens, UniProt Q01892 1-262)
# How it was run: as §1
# ETV2 = target: T6, ETV2 (Homo sapiens, UniProt O00321 1-342)
# T6 sequence: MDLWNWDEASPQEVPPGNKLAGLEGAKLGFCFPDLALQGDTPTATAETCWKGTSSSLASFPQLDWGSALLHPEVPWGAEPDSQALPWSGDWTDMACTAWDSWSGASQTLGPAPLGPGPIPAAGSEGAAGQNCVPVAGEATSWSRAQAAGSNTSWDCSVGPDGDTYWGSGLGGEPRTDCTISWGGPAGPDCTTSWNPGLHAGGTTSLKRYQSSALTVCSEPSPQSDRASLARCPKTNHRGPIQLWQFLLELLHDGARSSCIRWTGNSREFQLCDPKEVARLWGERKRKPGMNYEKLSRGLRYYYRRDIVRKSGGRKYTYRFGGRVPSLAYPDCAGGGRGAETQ
# How it was run: as §1
# ERF = target: T7, ERF (Homo sapiens, UniProt P50548 1-548)
# T7 sequence: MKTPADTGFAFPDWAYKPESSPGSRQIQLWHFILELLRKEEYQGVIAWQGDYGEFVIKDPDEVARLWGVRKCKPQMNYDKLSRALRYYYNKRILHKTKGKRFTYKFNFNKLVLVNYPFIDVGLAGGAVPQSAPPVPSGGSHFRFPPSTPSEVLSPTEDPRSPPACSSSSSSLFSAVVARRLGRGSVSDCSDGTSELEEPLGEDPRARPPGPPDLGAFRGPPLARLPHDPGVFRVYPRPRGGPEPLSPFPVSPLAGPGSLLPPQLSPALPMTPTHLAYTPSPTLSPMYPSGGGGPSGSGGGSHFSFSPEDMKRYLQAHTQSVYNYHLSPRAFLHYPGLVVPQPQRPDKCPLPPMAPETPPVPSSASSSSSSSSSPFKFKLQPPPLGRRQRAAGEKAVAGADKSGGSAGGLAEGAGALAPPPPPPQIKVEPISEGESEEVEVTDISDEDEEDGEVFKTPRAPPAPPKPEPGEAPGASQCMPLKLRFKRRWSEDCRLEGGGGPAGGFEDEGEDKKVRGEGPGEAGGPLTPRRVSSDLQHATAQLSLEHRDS
# How it was run: as §1
# ETV3L = target: T8, ETV3L (Homo sapiens, UniProt Q6ZN32 1-361)
# T8 sequence: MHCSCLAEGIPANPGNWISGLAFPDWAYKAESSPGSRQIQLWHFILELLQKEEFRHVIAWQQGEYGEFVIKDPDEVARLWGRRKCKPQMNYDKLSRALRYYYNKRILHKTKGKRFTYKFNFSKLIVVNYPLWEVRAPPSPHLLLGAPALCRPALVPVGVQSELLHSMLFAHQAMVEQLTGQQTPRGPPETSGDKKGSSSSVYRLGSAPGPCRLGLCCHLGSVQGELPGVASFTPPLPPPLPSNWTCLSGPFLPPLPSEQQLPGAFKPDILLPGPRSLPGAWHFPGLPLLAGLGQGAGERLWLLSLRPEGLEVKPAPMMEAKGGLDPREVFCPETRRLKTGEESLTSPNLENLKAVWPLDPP
# How it was run: as §1
# ETV7 = target: T9, ETV7 (Homo sapiens, UniProt Q9Y603 1-341)
# T9 sequence: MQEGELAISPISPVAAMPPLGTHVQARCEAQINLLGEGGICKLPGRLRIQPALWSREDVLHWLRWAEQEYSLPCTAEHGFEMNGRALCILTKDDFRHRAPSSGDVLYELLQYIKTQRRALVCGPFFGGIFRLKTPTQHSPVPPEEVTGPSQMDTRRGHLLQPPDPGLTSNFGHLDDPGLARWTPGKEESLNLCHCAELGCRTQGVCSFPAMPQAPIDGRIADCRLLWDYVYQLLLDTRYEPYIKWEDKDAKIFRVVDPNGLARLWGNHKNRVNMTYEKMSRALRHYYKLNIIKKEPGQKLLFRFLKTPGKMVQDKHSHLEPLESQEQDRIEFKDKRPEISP
# How it was run: as §1
# ELF5 = target: T10, ELF5 (Homo sapiens, UniProt Q9UKW6-2 1-255)
# T10 sequence: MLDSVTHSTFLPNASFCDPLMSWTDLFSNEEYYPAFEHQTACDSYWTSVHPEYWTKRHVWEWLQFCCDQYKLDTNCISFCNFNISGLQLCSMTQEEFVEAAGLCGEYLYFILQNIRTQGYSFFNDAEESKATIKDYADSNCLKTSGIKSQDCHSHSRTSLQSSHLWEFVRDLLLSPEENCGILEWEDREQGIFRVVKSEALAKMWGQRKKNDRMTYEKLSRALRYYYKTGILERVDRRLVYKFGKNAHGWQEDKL
# How it was run: as §1
# Chain of ETV1 (P50549 whole entry): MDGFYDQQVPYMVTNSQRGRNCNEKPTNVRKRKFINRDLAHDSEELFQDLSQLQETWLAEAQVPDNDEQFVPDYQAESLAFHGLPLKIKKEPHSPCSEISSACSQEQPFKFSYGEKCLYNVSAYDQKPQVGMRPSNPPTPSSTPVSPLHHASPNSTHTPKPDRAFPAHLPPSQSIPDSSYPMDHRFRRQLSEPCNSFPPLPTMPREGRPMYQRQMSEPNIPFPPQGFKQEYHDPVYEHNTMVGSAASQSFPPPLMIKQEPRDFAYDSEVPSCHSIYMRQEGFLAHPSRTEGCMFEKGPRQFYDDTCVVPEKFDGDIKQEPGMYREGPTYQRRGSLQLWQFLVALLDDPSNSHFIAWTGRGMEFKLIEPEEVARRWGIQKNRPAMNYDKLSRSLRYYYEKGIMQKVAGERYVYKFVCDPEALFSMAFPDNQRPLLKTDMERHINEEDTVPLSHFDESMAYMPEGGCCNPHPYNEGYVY
# Chain of ELF4 (Q99607 whole entry, the tested form may be a part): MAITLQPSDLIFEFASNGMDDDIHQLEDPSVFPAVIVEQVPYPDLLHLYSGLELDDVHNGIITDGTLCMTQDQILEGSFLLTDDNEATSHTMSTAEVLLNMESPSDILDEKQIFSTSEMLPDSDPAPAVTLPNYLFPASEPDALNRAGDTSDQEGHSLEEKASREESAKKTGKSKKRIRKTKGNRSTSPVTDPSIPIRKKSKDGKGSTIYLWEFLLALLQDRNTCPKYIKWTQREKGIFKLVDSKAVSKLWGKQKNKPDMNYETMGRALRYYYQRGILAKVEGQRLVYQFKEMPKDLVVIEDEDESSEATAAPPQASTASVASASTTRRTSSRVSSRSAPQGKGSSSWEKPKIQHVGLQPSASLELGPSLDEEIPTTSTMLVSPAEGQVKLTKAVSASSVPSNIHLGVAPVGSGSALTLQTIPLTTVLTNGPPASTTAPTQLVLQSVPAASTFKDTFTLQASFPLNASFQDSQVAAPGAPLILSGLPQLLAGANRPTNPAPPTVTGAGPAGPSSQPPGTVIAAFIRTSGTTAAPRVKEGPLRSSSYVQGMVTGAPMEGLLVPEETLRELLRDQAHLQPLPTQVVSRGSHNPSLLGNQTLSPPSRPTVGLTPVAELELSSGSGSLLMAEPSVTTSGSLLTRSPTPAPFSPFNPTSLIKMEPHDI
# Chain of SPIB (Q01892 whole entry): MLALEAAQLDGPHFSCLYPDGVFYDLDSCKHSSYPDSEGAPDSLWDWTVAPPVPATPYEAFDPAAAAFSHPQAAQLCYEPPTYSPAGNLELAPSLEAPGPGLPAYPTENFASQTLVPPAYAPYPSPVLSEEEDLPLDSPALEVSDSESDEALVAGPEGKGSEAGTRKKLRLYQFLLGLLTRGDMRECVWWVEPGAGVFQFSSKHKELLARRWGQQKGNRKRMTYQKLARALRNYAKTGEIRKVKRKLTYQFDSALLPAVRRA
sequence,measurement,setting,value
GAGCTC,binding signal,ELF4,"1.02 fold enrichment (6-mer frequency, TF over GST control)"
same,binding signal,ELK4,"1.04 fold enrichment (6-mer frequency, TF over GST control)"
same,binding signal,ETV1,"1.05 fold enrichment (6-mer frequency, TF over GST control)"
GCAGGT,binding signal,ELK4,"1.01 fold enrichment (6-mer frequency, TF over GST control)"
GATTGC,binding signal,ELK1,"1.06 fold enrichment (6-mer frequency, TF over GST control)"
same,binding signal,GABPA,"1.04 fold enrichment (6-mer frequency, TF over GST control)"
same,binding signal,ERG,"1.01 fold enrichment (6-mer frequency, TF over GST control)"
same,binding signal,EHF,"1.02 fold enrichment (6-mer frequency, TF over GST control)"
same,binding signal,SPIB,"1.05 fold enrichment (6-mer frequency, TF over GST control)"
same,binding signal,ELK4,"1.04 fold enrichment (6-mer frequency, TF over GST control)"
same,binding signal,ETV2,"1.09 fold enrichment (6-mer frequency, TF over GST control)"
same,binding signal,ETV1,"1.02 fold enrichment (6-mer frequency, TF over GST control)"
same,binding signal,ERF,"1.02 fold enrichment (6-mer frequency, TF over GST control)"
same,binding signal,ETV3L,"1.02 fold enrichment (6-mer frequency, TF over GST control)"
same,binding signal,ETV7,"1.03 fold enrichment (6-mer frequency, TF over GST control)"
same,binding signal,ELF5,"1 fold enrichment (6-mer frequency, TF over GST control)"
